The target in test [1] is Tumor necrosis factor receptor superfamily member 10B (Homo sapiens) (UniProt O14763). Nature of the test: caspase-8 TRAIL sensitization, hit retest, confirmation, cell-based, NB7+caspase-8, with/without TRAIL, luminescence panel (AID 651596). Particulars: NB7 neuroblastoma + caspase-8, TRAIL sensitization, luminescence viability, with TRAIL, mean of runs, at 10 µM, stronger effect = higher value; in the data active = activity above about 50%; inactive = the rest.

Experiment in test [2]: as above
Particulars: NB7 neuroblastoma + caspase-8, without TRAIL, luminescence viability, without TRAIL, mean of runs, at 10 µM.

Data on 48 compounds can be found in PubChem BioAssay.

Sequence of Tumor necrosis factor receptor superfamily member 10B (Homo sapiens) (O14763 whole entry, looked up): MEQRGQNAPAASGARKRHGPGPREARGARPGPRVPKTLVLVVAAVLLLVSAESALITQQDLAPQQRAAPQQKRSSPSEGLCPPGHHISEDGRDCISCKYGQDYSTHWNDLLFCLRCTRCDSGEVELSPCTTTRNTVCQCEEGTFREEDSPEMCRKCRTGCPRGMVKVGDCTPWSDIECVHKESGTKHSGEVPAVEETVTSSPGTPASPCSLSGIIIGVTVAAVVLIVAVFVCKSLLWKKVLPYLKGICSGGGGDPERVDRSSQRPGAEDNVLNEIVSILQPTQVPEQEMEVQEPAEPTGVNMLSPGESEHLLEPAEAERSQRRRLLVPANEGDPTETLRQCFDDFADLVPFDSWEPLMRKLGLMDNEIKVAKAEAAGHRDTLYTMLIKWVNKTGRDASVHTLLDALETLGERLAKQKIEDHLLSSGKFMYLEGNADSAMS

Consider `CCc1nc(N2CCN(C(=O)CCl)CC2)c2c3c(sc2n1)CC(C)CC3` (stereo unspecified), for which the activity in test [1] was found to be 99.3%; in test [2], 91.5%.

With `O=C(/C=C/c1cccs1)N1CCc2ccccc21`, the activity was 59.8% in test [1] and 55.5% in test [2].

For `Cc1nc(N)nc(N)c1/C=C/C(C)(C)c1ccc(Cl)cc1`, the activity in test [1] amounted to 54.5%; in test [2] it was 61.7%.

As to `Cc1ccc2nc(N(CCCN(C)C)C(=O)c3ccc(S(=O)(=O)N4CCc5ccccc5C4)cc3)sc2c1`, the activity in test [1] came to 55.4%; in test [2] it was 68.3%.

For `CCCC(=O)N1CCN(c2ccc(NC(=O)c3cc4ccccc4o3)cc2Cl)CC1`, the figures for the activity in test [1] and in test [2] were 83% and 58.6%, respectively.

Regarding `CCOC(=O)NC(=O)CSc1nc(C)cc(C)c1C#N`, the activity in test [1] worked out at 71%; in test [2] it was 61.4%.

Turning to `COc1cc2c3nnc(-c4ccc(F)cc4)c-3cn(Cc3cccc(C)c3)c2cc1OC`, the activity was 48.9% in test [1] and 67% in test [2].

In the case of `CCN1CCN(Cc2ccc(NC(=O)c3cc(NC(=O)c4cnnc5ccccc45)cc(OC)c3)cc2C(F)(F)F)CC1`, the activity in test [1] was 55.2%; in test [2], 93.9%.

In the case of `c1ccc(CNc2nc(NCC3CC3)nc3cc(-c4ccccc4)sc23)cc1`, the activity in test [1] stood at 15.9%; in test [2], 16.7%.

Consider `Nc1c(C(=O)Nc2nc3ccccc3s2)sc2nc(-c3cccs3)ccc12`, for which the activity in test [1] came to 97.8%; in test [2], 98.7%.

As to `Cc1ccc(-c2cc(C(=O)N3CCOCC3)no2)cc1`, the activity in test [1] is 69.7%; in test [2], 65.2%.

With `N#C/C(=C\c1cc(Cl)cc(Cl)c1O)C(=O)NC1CCCCC1`, the values for the activity in test [1] and in test [2] were 26.5% and 47.6%, respectively.

Take `Cc1ccc(C(=O)N/N=C\c2ccccc2[N+](=O)[O-])cn1`: the activity in test [1] is 47.5%; in test [2], 43.6%.

As for `O=C(CCl)Nc1cccc(Oc2ccccc2)c1`, the activity in test [1] and in test [2] was 97.7% throughout.

In the case of `COC(=O)c1ccc(-c2nc3cc(N)ccc3o2)cc1`, the activity in test [1] came out at 61.9%; in test [2], 44.6%.

In the case of `COc1ccc(/C(N)=N/OC(=O)c2ccc(OC)c([N+](=O)[O-])c2)cc1OC`, the activity in test [1] worked out at 92.1%; in test [2], 84.7%.

For the compound `CN(C)c1cccc(C(=O)Nc2nc3ccccc3[nH]2)c1`, the values for the activity in test [1] and in test [2] were 90.2% and 78.5%, respectively.

`Cc1cccc(-c2cc3nc(-c4ccccc4)cc(=O)n3[nH]2)c1`: the activity in test [1] was determined as 50%; in test [2], 55.2%.

In the case of `N/C(=N\OC(=O)COc1ccc(Cl)cc1Cl)c1ccccn1`, the values for the activity in test [1] and in test [2] were 37% and 52.3%, respectively.

Regarding `COc1ccc(C(=O)Nc2ccc(C)cn2)c(OC)c1`, the activity was 95.3% in test [1] and 95.2% in test [2].

Turning to `Cc1cccc(N(Cc2ccccc2)C(=O)CCl)c1`, the activity in test [1] came to 99%; in test [2] it was 99.1%.

Consider `Cc1ccccc1Nc1nc(N)nc(CCl)n1`, for which the results for the activity in test [1] and in test [2] were 98.5% and 96.2%, respectively.

Consider `Cc1ccc2cc(NC(=O)c3ccccc3)ccc2n1`, for which the results for the activity in test [1] and in test [2] were 55% and 43.6%, respectively.

As for `Cc1ccc(OCCSCc2nnc(NC(=O)Nc3cccc(Cl)c3)s2)cc1`, the results for the activity in test [1] and in test [2] were 36.6% and 43.7%, respectively.

`CCn1nc(C(=O)NCCc2ccc(S(N)(=O)=O)cc2)c2ccccc2c1=O`: the values for the activity in test [1] and in test [2] were 16% and 41.1%, respectively.

In the case of `COc1cc(NC(=O)Nc2nc(C(N)Cc3ccc(C(F)(F)F)cc3)cs2)cc(OC)c1OC` (stereo unspecified), the activity in test [1] stood at 29.9%; in test [2], 74.6%.

On to `COc1cccc2sc3ccc(C#CC4(O)CCCCC4)cc3c(=O)c12`, for which the activity in test [1] was determined as 46.1%; in test [2], 45.8%.

With `Cc1ccc(OCC(=O)Nc2ccccc2C(N)=O)cc1`, the activity in test [1] came out at 66.8%; in test [2], 68.1%.

Regarding `CCN1CCN(c2ccc(S(=O)(=O)N3CCCCC3)cc2NC(=O)/C=C/c2ccc(OC(F)F)cc2)CC1`, the activity in test [1] was found to be 3.5%; in test [2], 5.28%.

Consider `O=C(NC(=S)N1CCc2ccccc21)c1ccccc1`, for which the activity worked out at 65.3% in test [1] and 72.6% in test [2].

On to `COC(=O)c1ccc2c(c1)C(C)(C)C(/C=C/c1ccc(O)cc1)=[N+]2C`, for which the activity was 43.9% in test [1] and 76.1% in test [2].

For the compound `CC(C)C(=O)Nc1ccc2nn(-c3ccccc3)nc2c1`, the activity worked out at 52.4% in test [1] and 55% in test [2].

Consider `COc1ccccc1C/C(N)=N/OC(=O)c1cccc([N+](=O)[O-])c1`, for which the activity is 89.8% in test [1] and 69.6% in test [2].

On to `COc1ccc(C(=O)/C=C2\C(=O)Nc3ccc(Br)cc32)cc1`, for which the activity in test [1] stood at 49.3%; in test [2], 77.4%.

Turning to `Cc1ccc(-n2nnc(-c3nccn3C)n2)cc1`, the activity in test [1] is 74.7%; in test [2], 77.1%.

For `Cn1c(=O)[nH]c(=O)c2c1nc([N+](=O)[O-])n2Cc1ccccc1`, the activity in test [1] was found to be 60.5%; in test [2] it was 96.2%.

In the case of `COc1ccc(C2NN=C(c3ccc(C)cc3)S2)cc1` (stereo unspecified), the activity in test [1] was determined as 51.8%; in test [2] it was 42.1%.

With `Fc1ccc(-n2nnc(-c3cnc4ccccc4c3)n2)cc1`, the results for the activity in test [1] and in test [2] were 70.8% and 63.9%, respectively.

On to `COc1cc2c(cc1NC(=O)c1cccc([N+](=O)[O-])c1)oc1ccccc12`, for which the activity in test [1] was -1.55%; in test [2] it was -9.4%.

As to `CC(C)(C)c1ccc(-c2nc3cc(N)ccc3o2)cc1`, the activity in test [1] stood at 81.9%; in test [2] it was 80.5%.

Consider `COc1ccc(N(C(=O)CCl)C(C(=O)NCCc2ccccc2)c2cccs2)cc1Cl` (stereo unspecified), for which the activity in test [1] amounted to 98.3%; in test [2], 99.1%.

Consider `NC(c1csc(NC(=O)Nc2cccc(C(F)(F)F)c2)n1)C1CCCCC1` (stereo unspecified), for which the activity was found to be 56.4% in test [1] and 94.9% in test [2].

`CN=c1scc(C)n1/N=C/c1ccc2c(c1)OCO2`: the activity in test [1] was found to be 56.7%; in test [2], 42.2%.

Turning to `O=C(NC(=S)Nc1ccccn1)c1ccccc1`, the values for the activity in test [1] and in test [2] were 77.8% and 76.8%, respectively.

Consider `COc1cccc(-c2cc3nc(-c4ccccc4)cc(N4CCN(C(=O)c5ccoc5)CC4)n3n2)c1`, for which the activity was found to be 82% in test [1] and 73.8% in test [2].

In the case of `Cc1ccc(-c2nc(NC(=O)c3nn(C)cc3[N+](=O)[O-])sc2C)cc1C`, the activity in test [1] worked out at 98.1%; in test [2], 99.1%.

Take `CCC(=O)c1ccc(OCC(=O)OCC(=O)N2CCCc3ccccc32)cc1`: the activity in test [1] was -9.15%; in test [2], -14.8%.

In the case of `Cn1c(N)c(C(=O)CCl)c(=O)n(Cc2ccccc2)c1=O`, the results for the activity in test [1] and in test [2] were 96% and 77.9%, respectively.
